Results taken from PubChem BioAssay (Tox21).
Inconclusive results are not listed. The source made the active and inactive calls. Unless noted, the call rests on the fitted dose curve; in most records, active means well fitted curve in the direction sought with a large enough effect in the repeat runs; inconclusive means weak or mixed curves; inactive means no such curve, though single readings can be large; an effect the other way counts as inactive or inconclusive.

Experiments:
[1] = target: Aryl hydrocarbon receptor (Homo sapiens) (UniProt P35869); experiment: qHTS assay to identify small molecule that activate the aryl hydrocarbon receptor (AhR) signaling pathway (AID 743085); further: nearly all actives have a fitted effect of over 15% in size; further: potency means the concentration at half of the fitted maximal effect;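 on activation: HG2L7.5c1 human HepG2 liver cells with stably integrated DRE-driven firefly reporter; series mostly up to about 70 µM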
Sequence of Aryl hydrocarbon receptor (Homo sapiens) (P35869 whole entry, looked up): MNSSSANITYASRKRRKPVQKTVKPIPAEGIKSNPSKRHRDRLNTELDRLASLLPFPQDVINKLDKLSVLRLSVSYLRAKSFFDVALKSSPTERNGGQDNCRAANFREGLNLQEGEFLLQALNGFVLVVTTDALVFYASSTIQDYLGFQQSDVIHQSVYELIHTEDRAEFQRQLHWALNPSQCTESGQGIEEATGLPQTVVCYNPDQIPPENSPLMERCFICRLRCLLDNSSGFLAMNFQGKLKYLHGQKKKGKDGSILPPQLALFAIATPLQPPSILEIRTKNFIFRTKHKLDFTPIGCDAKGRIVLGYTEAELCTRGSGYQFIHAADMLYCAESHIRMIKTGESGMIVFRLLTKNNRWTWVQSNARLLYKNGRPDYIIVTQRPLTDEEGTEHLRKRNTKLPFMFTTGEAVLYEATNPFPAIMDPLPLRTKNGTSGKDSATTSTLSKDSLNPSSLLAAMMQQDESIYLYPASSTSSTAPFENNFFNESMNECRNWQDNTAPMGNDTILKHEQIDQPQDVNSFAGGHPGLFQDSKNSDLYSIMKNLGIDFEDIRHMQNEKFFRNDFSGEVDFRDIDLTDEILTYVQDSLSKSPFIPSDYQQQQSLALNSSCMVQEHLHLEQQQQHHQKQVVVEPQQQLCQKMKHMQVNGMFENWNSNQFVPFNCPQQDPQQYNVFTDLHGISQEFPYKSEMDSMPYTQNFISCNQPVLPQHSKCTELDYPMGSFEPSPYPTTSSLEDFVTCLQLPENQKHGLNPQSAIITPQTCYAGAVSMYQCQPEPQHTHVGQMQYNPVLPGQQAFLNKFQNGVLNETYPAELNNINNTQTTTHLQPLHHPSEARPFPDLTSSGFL
Method in brief: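 24 h compound exposure, 37C, HepG2-derived HG2L7.5c1 cells with DRE-responsive luciferase. Readouts: fluorescence viability, then luminescence at room temperature after 30 min.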

[2] = qHTS assay to identify small molecule that activate the aryl hydrocarbon receptor (AhR) signaling pathway - cell viability counter screen (AID 743086);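 further: HepG2 liver cells carrying the AhR DRE luciferase reporter; series mostly up to about 70 µM; nearly all actives have a fitted effect of over 45% in size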
Method in brief: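 HepG2-AhR-luc (HG2L7.5c1) cells, 4000/well, treated 24 h at 37 C with compound; viability measured as CellTiter-Fluor fluorescence after 30 min in the same wells as the luciferase read.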

[3] = target: Peroxisome proliferator-activated receptor gamma (Homo sapiens) (UniProt P37231); experiment: qHTS assay to identify small molecule antagonists of the peroxisome proliferator-activated receptor gamma (PPARg) signaling pathway (AID 743191; calls by dose curve; further: series mostly up to about 63 µM; nearly all actives have a fitted effect of over 30% in size)
Sequence of Peroxisome proliferator-activated receptor gamma (Homo sapiens) (P37231 whole entry, looked up): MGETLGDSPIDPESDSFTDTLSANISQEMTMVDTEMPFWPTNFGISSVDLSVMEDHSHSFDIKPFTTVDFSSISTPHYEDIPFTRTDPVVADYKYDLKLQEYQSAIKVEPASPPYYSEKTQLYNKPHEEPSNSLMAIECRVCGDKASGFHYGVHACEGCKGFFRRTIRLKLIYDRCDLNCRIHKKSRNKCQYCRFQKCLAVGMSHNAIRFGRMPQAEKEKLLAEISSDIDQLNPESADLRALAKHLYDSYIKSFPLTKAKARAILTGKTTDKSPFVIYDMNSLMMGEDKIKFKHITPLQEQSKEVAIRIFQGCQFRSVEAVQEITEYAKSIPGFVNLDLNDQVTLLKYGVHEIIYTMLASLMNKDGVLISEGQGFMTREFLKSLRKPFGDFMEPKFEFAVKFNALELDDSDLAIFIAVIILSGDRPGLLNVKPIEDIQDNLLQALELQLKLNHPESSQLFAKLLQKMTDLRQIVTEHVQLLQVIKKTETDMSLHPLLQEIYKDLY
Method in brief: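 GeneBLAzer PPARg UAS-bla HEK293H cells, 5 h post-plating, exposed to compounds 17 h at 37C. LiveBLAzer B/G FRET substrate added for 1 h at room temperature; beta-lactamase reporter read by fluorescence intensity.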

[4] = qHTS assay to identify small molecule antagonists of the peroxisome proliferator-activated receptor gamma (PPARg) signaling pathway - cell viability counter screen (AID 743194); further: nearly all actives have a fitted effect of over 55% in size
Method in brief: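 Cytotoxicity counter screen in PPARg-bla HEK293H cells, same wells as reporter assay. Compounds plus 50 nM rosiglitazone (final) for 17 h at 37 C, then viability read by CellTiter-Glo luminescence.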

[5] = qHTS assay for small molecule agonists of the antioxidant response element (ARE) signaling pathway (AID 743202; active means well fitted activation curve with a large enough effect in the signal ratio in the repeat runs, not every such curve was filed as active; the % refers to the signal ratio)
Method in brief: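 ARE-bla HepG2 cells (beta-lactamase reporter under the antioxidant response element), plated 5 hours, then exposed to compounds 16 hours at 37 C. LiveBLAzer B/G FRET substrate added for 2 hours at room temperature; fluorescence intensity read.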

[6] = qHTS assay for small molecule activators of the heat shock response signaling pathway - cell viability counter screen (AID 743209); further: nearly all actives have a fitted effect of over 50% in size
Method in brief: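 HSE-bla HeLa cells plated overnight, then exposed to Tox21 compounds (23 nL in DMSO) for 5 h at 37 C. After the bla reporter read, CellTiter-Glo was added in the same wells and luminescence read after 30 min at room temperature.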

[7] = qHTS assay for small molecule activators of the heat shock response signaling pathway (AID 743210; active means well fitted activation curve with a large enough effect in the signal ratio in the repeat runs, with a control signal flat, not every such curve was filed as active; the % refers to the signal ratio; further: series mostly up to about 63 µM)
Method in brief: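 HSE-bla HeLa cells (beta-lactamase reporter under heat shock response elements), plated overnight, then exposed to compounds 5 h at 37 C; LiveBLAzer B/G FRET substrate added, 2.5 h at room temperature, fluorescence intensity read.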

[8] = qHTS assay to identify small molecule agonists of the peroxisome proliferator-activated receptor delta (PPARd) signaling pathway - cell viability counter screen (AID 743211); further: nearly all actives have a fitted effect of over 55% in size
Method in brief: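 Luminescent ATP viability assay (CellTiter-Glo, 30 min RT) in UAS-bla HEK293H cells carrying the PPAR delta reporter construct, 3000 cells/well, after a 17 h compound treatment at 37 C.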

[9] = qHTS assay for small molecule agonists of the antioxidant response element (ARE) signaling pathway - cell viability counter screen (AID 743203; calls by dose curve; further: nearly all actives have a fitted effect of over 55% in size)
Method in brief: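 ARE-bla HepG2 cells were plated, rested 5 h at 37C/5% CO2, then exposed to compounds in DMSO for 16 h. Viability was read as CellTiter-Glo luminescence after 30 min at room temperature, in the same wells as the ARE screen.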

[10] = target: Peroxisome proliferator-activated receptor gamma (Homo sapiens) (UniProt P37231); experiment: qHTS assay to identify small molecule agonists of the peroxisome proliferator-activated receptor gamma (PPARg) signaling pathway (AID 743094; active means well fitted activation curve with a large enough effect in the signal ratio in the repeat runs, not every such curve was filed as active; the % refers to the signal ratio)
Method in brief: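 GeneBLAzer PPARg UAS-bla HEK293H cells were plated, rested 5 h, then exposed to compounds for 17 h at 37C. Beta-lactamase activity was read by LiveBLAzer B/G FRET substrate fluorescence after 1 h at room temperature.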
On the % scale 0 is the no-effect control and ±100 the full control effect.

CCOC(=O)OCC/C(SC(=O)OCC)=C(\C)N(C=O)Cc1cnc(C)nc1N
inactive: Potency [1] | Potency [2] | Potency [3] | outcome [4] | Potency [5] | outcome [6] | outcome [7] | outcome [8]

CCCCOC(=O)C(=O)OCCCC
inactive: Potency [1] | Potency [2] | Potency [3] | outcome [4] | Potency [5] | outcome [9] | outcome [7] | outcome [8]

NC(=O)NNC(N)=O
inactive: Potency [1] | Potency [2] | outcome [10] | outcome [9] | outcome [6] | outcome [7] | outcome [8]

O=C(c1ccc2c(c1)C(=O)OC2=O)c1ccc2c(c1)C(=O)OC2=O
inactive: Potency [1] | Potency [2] | outcome [10] | Potency [5] | outcome [9] | outcome [6] | outcome [8]

COCCOCCOCCOC
inactive: Potency [1] | Potency [2] | outcome [4] | Potency [5] | outcome [9] | outcome [6] | outcome [7] | outcome [8]

CCNC(=O)NCCCOc1cccc(CN2CCCCC2)c1
inactive: Potency [1] | Potency [2] | outcome [10] | Potency [5] | outcome [9] | outcome [6] | outcome [7] | outcome [8]

CC(C)c1ccccc1O
inactive: Potency [1] | Potency [2] | outcome [4] | Potency [5] | outcome [9] | outcome [6] | outcome [7] | outcome [8]

C[C@H](CCC(=O)O)[C@H]1CC[C@H]2[C@@H]3[C@H](O)C[C@@H]4C[C@H](O)CC[C@]4(C)[C@H]3C[C@H](O)[C@]12C
inactive: Potency [1] | Potency [2] | Potency [3] | outcome [4] | Potency [5] | outcome [9] | outcome [6] | outcome [7] | outcome [8]

CO[Si](CCCCl)(OC)OC
inactive: Potency [1] | Potency [2] | outcome [10] | outcome [4] | outcome [6] | outcome [7] | outcome [8]

O=C1CC[C@H](C(=O)N2CCCCC2)N1
inactive: Potency [1] | Potency [2] | outcome [4] | Potency [5] | outcome [9] | outcome [6] | outcome [7] | outcome [8]

CN(C1CCCCC1)S(=O)(=O)c1ccccc1N
inactive: Potency [1] | Potency [2] | Potency [3] | outcome [4] | outcome [9] | outcome [6] | outcome [8]

COc1ccc(NS(=O)(=O)c2ccc(N)cc2)nn1
inactive: Potency [1] | Potency [2] | outcome [4] | Potency [5] | outcome [9] | outcome [6] | outcome [7] | outcome [8]

CC1CCC(C(C)(C)S)C(=O)C1 (stereo not drawn)
inactive: Potency [1] | Potency [2] | Potency [3] | outcome [4] | outcome [6] | outcome [7] | outcome [8]

Nc1ccc(/C=C/c2ccc(N)cc2S(=O)(=O)O)c(S(=O)(=O)O)c1
inactive: Potency [1] | Potency [2] | activity change, negative = cytotoxicity [4] -0.597% [at 0.55 µM] | activation [5] -8.26% [at 0.756 µM] | viability change, negative = cytotoxic [9] -11% [at 0.756 µM] | activity change, negative = cytotoxicity [6] 6.28% [at 0.55 µM] | activation [7] 0.7% [at 0.55 µM] | activity change, negative = cytotoxicity [8] 4.06% [at 0.55 µM]

Nc1ccc(S(=O)(=O)NC(=O)c2ccccc2)cc1
inactive: Potency [1] | Potency [2] | Potency [3] | outcome [4] | outcome [9] | outcome [6] | outcome [7] | outcome [8]

CN(C)CCOCCN(C)CCO
inactive: Potency [1] | Potency [2] | Potency [3] | outcome [4] | Potency [5] | outcome [9] | outcome [6] | outcome [7] | outcome [8]

NC(=O)NC(=O)Cc1ccccc1
inactive: Potency [1] | Potency [2] | Potency [3] | outcome [4] | Potency [5] | outcome [9] | outcome [6] | outcome [8]

CCCCCCCCCCCCC
inactive: Potency [1] | Potency [2] | outcome [10] | outcome [4] | outcome [6] | outcome [7]

C1=C\CC/C=C\CC/1
inactive: Potency [1] | Potency [2] | Potency [3] | outcome [4] | Potency [5] | outcome [9] | outcome [6] | outcome [7] | outcome [8]

CCCCCCCCCCCCCCCC(=O)NCCO
inactive: Potency [1] | Potency [2] | outcome [10] | outcome [4] | outcome [9] | outcome [7] | outcome [8]

CCCCCCCCC(=O)OCC
inactive: Potency [1] | Potency [2] | Potency [3] | outcome [4] | Potency [5] | outcome [9] | outcome [6] | outcome [7] | outcome [8]

Cc1c(C(C)C)c(=O)n(-c2ccccc2)n1C
inactive: Potency [1] | Potency [2] | Potency [3] | outcome [4] | Potency [5] | outcome [9] | outcome [6] | outcome [7] | outcome [8]

C1=CCC(c2ccccc2)CC1 (stereo not drawn)
inactive: Potency [1] | Potency [2] | Potency [3] | outcome [4] | outcome [9] | outcome [7] | outcome [8]

CCc1nccnc1C
inactive: Potency [1] | Potency [2] | Potency [3] | outcome [4] | Potency [5] | outcome [9] | outcome [6] | outcome [7] | outcome [8]

O=S(=O)(O)SSS(=O)(=O)O
inactive: Potency [1] | Potency [2] | outcome [10] | outcome [4] | outcome [9] | outcome [8]

Nc1cc(Cl)cc(S(=O)(=O)O)c1O
inactive: Potency [1] | Potency [2] | outcome [10] | outcome [4] | outcome [6] | outcome [7] | outcome [8]

F[Si-2](F)(F)(F)(F)F
inactive: Potency [1] | Potency [2] | Potency [3] | outcome [4] | Potency [5] | outcome [9] | outcome [6] | outcome [7] | outcome [8]

Cc1nc([N+](=O)[O-])cn1-c1ccc([N+](=O)[O-])cc1
inactive: Potency [1] | Potency [2] | Potency [3] | outcome [4] | Potency [5] | outcome [9] | outcome [6] | outcome [7] | outcome [8]

Cc1ccc(S(=O)(=O)NC(=O)NC2CCCCCCC2)cc1
inactive: Potency [1] | Potency [2] | outcome [4] | Potency [5] | outcome [9] | outcome [6] | outcome [7] | outcome [8]

C=C[Si](C)(C)O[Si](C)(C)C=C
inactive: Potency [1] | Potency [2] | Potency [3] | outcome [4] | Potency [5] | outcome [9] | outcome [6] | outcome [7] | outcome [8]

O=C1OC(=O)c2ccccc21
inactive: Potency [2] | outcome [10] | outcome [4] | Potency [5] | outcome [9] | outcome [6] | outcome [7] | outcome [8]

CCCCCCCCCCCCCCCCI
inactive: Potency [1] | Potency [2] | outcome [4] | Potency [5] | outcome [9] | outcome [7]

O=C(O)c1c(Cl)ccc(Cl)c1Cl
inactive: Potency [2] | outcome [10] | outcome [4] | Potency [5] | outcome [9] | outcome [7] | outcome [8]

CCCCC(CC)C(=O)OC(C)C (stereo not drawn)
inactive: Potency [1] | Potency [2] | outcome [4] | Potency [5] | outcome [9] | outcome [6] | outcome [7] | outcome [8]

CC(C)CCC(=O)CCC(C)C
inactive: Potency [2] | outcome [10] | Potency [3] | outcome [4] | outcome [9] | outcome [6] | outcome [7] | outcome [8]

Cc1ccc2c(c1)c1c3n2CCNC3CCC1 (stereo not drawn)
inactive: Potency [5] | outcome [9] | outcome [6] | outcome [8]
active: Potency [1] 10.6 µM

NC(=O)C1(N2CCCCC2)CCN(CCCC(=O)c2ccc(F)cc2)CC1
inactive: Potency [2] | outcome [10] | Potency [3] | outcome [4] | Potency [5] | outcome [9] | outcome [6] | outcome [7] | outcome [8]

NS(=O)(=O)c1cc2c(cc1Cl)NC(C(Cl)Cl)NS2(=O)=O (stereo not drawn)
inactive: Potency [1] | Potency [2] | outcome [4] | outcome [9] | outcome [6] | outcome [7] | outcome [8]

NCCc1ccn[nH]1
inactive: Potency [1] | Potency [2] | outcome [4] | outcome [9] | outcome [6] | outcome [7] | outcome [8]

Cc1cc(C)cc([N+](=O)[O-])c1
inactive: Potency [1] | Potency [2] | outcome [4] | Potency [5] | outcome [9] | outcome [6] | outcome [7] | outcome [8]

C[Si]1(C)N[Si](C)(C)N[Si](C)(C)N1
inactive: Potency [2] | outcome [10] | outcome [4] | Potency [5] | outcome [9] | outcome [6] | outcome [7]

Cc1ccccc1OCC1CO1 (stereo not drawn)
inactive: Potency [1] | Potency [2] | outcome [4] | Potency [5] | outcome [6] | outcome [7] | outcome [8]

SCCSCCS
inactive: Potency [1] | Potency [2] | outcome [4] | Potency [5] | outcome [9] | outcome [6] | outcome [7] | outcome [8]

C[C@@H]1C[C@H]2[C@@H]3C[C@H](F)C4=CC(=O)C=C[C@]4(C)[C@@]3(F)[C@@H](O)C[C@]2(C)[C@@]1(O)C(=O)CO
inactive: Potency [1] | Potency [2] | outcome [4] | Potency [5] | outcome [9] | outcome [6] | outcome [7] | outcome [8]

CCCCC(=O)N(C)C
inactive: Potency [1] | Potency [2] | outcome [4] | Potency [5] | outcome [7] | outcome [8]

CCC1COC(=O)O1 (stereo not drawn)
inactive: Potency [1] | Potency [2] | outcome [4] | Potency [5] | outcome [9] | outcome [6] | outcome [8]

COC(OC)C(C)c1ccccc1 (stereo not drawn)
inactive: Potency [2] | outcome [10] | Potency [3] | outcome [4] | outcome [9] | outcome [6] | outcome [8]

CN[C@@H]1[C@H](O)[C@H](NC)[C@H]2O[C@@]3(O)C(=O)C[C@@H](C)O[C@H]3O[C@@H]2[C@H]1O
inactive: Potency [2] | outcome [10] | Potency [3] | outcome [4] | Potency [5] | outcome [9] | outcome [6] | outcome [8]
